# High-throughput results as filed in PubChem.
# G9a block = blocks human histone lysine methyltransferase G9a. 350,000 compounds, 8.8% hits. Potency, µM (top dose mostly 102 µM), actives largely listed as inhibitors. AID 504332. G9a H3K9 monomethylation, AlphaScreen, 2 h. Q96KQ7; note: nearly all actives have a fitted effect of over 75% in size
# Target sequence (Q96KQ7 913-1193 limits assumed): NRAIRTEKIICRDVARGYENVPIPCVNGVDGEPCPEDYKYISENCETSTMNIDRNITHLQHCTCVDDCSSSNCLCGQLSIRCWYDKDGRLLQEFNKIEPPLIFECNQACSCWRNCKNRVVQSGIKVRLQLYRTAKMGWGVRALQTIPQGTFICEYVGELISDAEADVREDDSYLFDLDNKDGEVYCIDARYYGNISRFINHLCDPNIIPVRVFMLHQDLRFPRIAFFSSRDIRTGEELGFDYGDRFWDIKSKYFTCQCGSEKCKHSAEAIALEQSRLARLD
#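 Enzyme 20 nM + cpd, 15 min RT; add b-H3K9 pep 500 nM / SAM 20 uM; 2 h RT; anti-H3K9me1 Ab 0.5 ug/mL + SA donor / anti-rabbit acceptor beads 20 ug/mL each, 10 min; AlphaScreen read.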
# HP1b chromo inh = HP1-beta chromodomain-methylated histone interaction inhibition | AlphaScreen HP1-beta / biotin-H3K9me3 peptide binding | Potency, µM (top dose mostly 114 µM), actives largely listed as inhibitors | 390,000 compounds, 0.56% hits | AID 540317; note: nearly all actives have a fitted effect of over 70% in size
# Target sequence (P83916 whole entry, looked up): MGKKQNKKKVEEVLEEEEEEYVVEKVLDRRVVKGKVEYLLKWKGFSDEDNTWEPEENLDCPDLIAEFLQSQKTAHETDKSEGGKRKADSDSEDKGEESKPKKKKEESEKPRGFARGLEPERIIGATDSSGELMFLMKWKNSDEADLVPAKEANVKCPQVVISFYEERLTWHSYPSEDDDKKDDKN
#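 Compound inhibition of the preformed complex between 50 nM HP1-beta and 50 nM biotinylated H3K9me3 peptide was read by AlphaScreen. Buffer was PBS pH 7.4 with 0.01% Tween-20. Incubations ran 30 min at room temperature, with 10 ug/mL donor/acceptor beads.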
# BAZ2B block = inhibitors of human BAZ2B bromodomain; Q9UIF8; AlphaScreen BAZ2B-H3K14Ac peptide displacement; Potency, µM (highest dose often 114 µM), actives largely listed as inhibitors; 360,000 compounds, 4.4% hits; note: nearly all actives have a fitted effect of over 60% in size
#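 AlphaScreen luminescence quantifies BAZ2B engagement of H3K14Ac peptide; the protein and biotinylated peptide are both at 50 nM final, buffer PBS pH 7.4 with 0.01% Tween-20, all steps at room temperature.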
# JMJD2A Tudor = inhibitors of human JMJD2A Tudor domain; O75164; AlphaScreen JMJD2A-Tudor / H3K4me3 peptide binding; Potency, µM (highest dose often 114 µM), hits mostly inhibitors; 390,000 compounds, 4.4% hits; AID 504339; note: nearly all actives have a fitted effect of over 50% in size
# Sfp PPTase inh = blocks B. subtilis Sfp PPTase activity; Q9F4F7; Biochemical Sfp PPTase activity, qHTS; 310,000 compounds, 3.5% hits; AID 1490; Potency, µM, actives largely listed as inhibitors;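 note: the enzyme is Sfp with the accession as filed and its product quenches rhodamine fluorescence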
#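 Buffer: 50 mM Hepes-Na pH 7.6, 10 mM MgCl2, 0.01% Nonidet P-40, 0.01% BSA. Enzyme 15 nM, pre-exposed to compound 15 min; substrates then added and fluorescence change tracked over 30 min.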
# ALOX12 inh = blocks human arachidonate 12S-lipoxygenase; Potency, µM (series often up to 108 µM), most hits filed as inhibitors; purified 12hLO, xylenol orange hydroperoxide absorbance; AID 1671190; P18054; 580,000 compounds, 1.1% hits
#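 Hydroperoxide product was detected by ferrous iron/xylenol orange as the 573 to 405 nm absorbance ratio. Arachidonic acid at 40 uM (final) was turned over for 30 min at room temperature by 150 nM human 12hLO, pH 7.0 Hepes buffer, after 15 min compound preincubation.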
# A number is an active result; 0 = inactive; ? = inconclusive; - = not tested or not shown; ! = not confirmed by another sample; [ ] = another dose, or the depositor's remark. An excerpt weighted towards active compounds, which were near 8.7% of everything screened. Calls come from the whole dose curve; as a rule, active = well fitted curve in the direction sought with a large enough effect; inconclusive = small, poorly fitted or top-dose-only effect, or another doubt; inactive = no such curve, though single readings can be large; an effect the other way counts as inactive or inconclusive.
SMILES,G9a block,HP1b chromo inh,BAZ2B block,JMJD2A Tudor,Sfp PPTase inh,ALOX12 inh
CN(C)c1ccc(/C=C(/NC(=O)c2ccccc2)C(=O)NCCCn2ccnc2)cc1,0[0.0925 µM],0,35µM,0,0,-
CCc1ccccc1NC(=O)CSc1ccsc1[N+](=O)[O-],?,0,50µM,?,0,?
COc1cc(-c2nc(-c3ccccc3)c(-c3ccc(Br)cc3)[nH]2)cc(OC)c1O,10µM,?,28µM,45µM,-,20µM
C#CCOCCOCCOCCNc1nc(N2CCN(C(=O)CCCCCCCCCCNC(=O)[C@@H](CCSC)n3cc(CCO)nn3)CC2)nc(N2CCN(C(=O)CCCCCCCCCCNC(=O)[C@H](CCC(=O)O)n3cc(CCCCCN)nn3)CC2)n1,0[2.33 µM],0,0,0,-,-
O=C(O)c1ccccc1NCc1ccncc1,40µM,0,0,0,0,0
CCOC(=O)c1ccc(NCCOC)c([N+](=O)[O-])c1,0,0,0,0,0,0
CC(=O)Nc1ccc(NC(=O)c2ccc(C)cc2Cl)cc1,-,-,-,-,-,0
Cc1cc(C)cc(C(=O)N(Cc2ccncc2)C2CC2)c1,-,-,-,-,-,0
N#Cc1ccc(CN2CCn3c(nnc3-c3ccncc3)C2)cc1,-,-,-,-,-,0[6.33 µM]
COc1ccc2c(c1)C(n1c(C)ccc1C)C(=O)N2C (stereo unspecified),-,-,-,-,-,11.2µM
c1ccc2c(CNc3ccc(CNc4ncn[nH]4)cc3)cccc2c1,?,?,45µM,56µM,0,0
CNC(=O)[C@H]1C[C@H](Oc2ccccc2)CN1Cc1ccc(OC(F)(F)F)cc1,-,-,-,-,-,0
O=C(C1CCCC1)N1CCOC[C@H](Oc2ccc(C(F)(F)F)cn2)C1,-,-,-,-,-,0
O=S(=O)(c1ccc(Cl)cc1)N1CCN(C2CCN(Cc3ccccc3)CC2)CC1,0,0,0,0,0,0
CC(C)NC(=O)CN1CCN(Cc2cc(=O)c3cccc(Cl)c3[nH]2)CC1,-,-,-,-,-,0
Cc1c(C(=O)O)cccc1-n1c(C)cc(C=O)c1C,44.7µM,0,?,50.1µM,0,0
Cc1ccccc1C(=O)NC(=S)Nc1ccccc1C(=O)O,20µM,0,0,0,?,45µM
O=C(Nc1ccc2ccccc2n1)c1ccccc1Cl,0[2.33 µM],0,0,0,0,0
O=C1NC(C(=O)NCc2ccco2)Cn2cccc21 (stereo unspecified),-,-,-,-,-,0
O=C(O)C(c1c[nH]c2ccc(Cl)cc12)N1CCN(c2ccc(F)cc2)CC1 (stereo unspecified),-,-,-,-,-,0
COC(=O)/C=c1/s/c(=C(/C#N)C(=O)N2CCOCC2)n(-c2ccccc2)c1=O,?,0,0,0[11.4 µM],0,0
CCOc1ccccc1C(=O)N1CCCn2ccnc2C1CC (stereo unspecified),-,-,-,-,-,0
c1ccc2c(c1)NCC1CCCN21 (stereo unspecified),2.2µM,?,45µM,50µM,0,?
CC(c1ccccc1)N1CCn2c(nc3cc(NC(=O)NC4CCCCC4)ccc32)C1 (stereo unspecified),35µM,0,0,0,0,0
CCS(=O)(=O)Nc1ccc(C2(C(=O)Nc3cccc(F)c3C)CCCCC2)cc1,-,-,-,-,-,0
SMILES,G9a block,HP1b chromo inh,BAZ2B block,JMJD2A Tudor,Sfp PPTase inh,ALOX12 inh
Cc1ccc(Cl)cc1N1CCN(C(=O)c2cnn(-c3ccc(Cl)cc3)c2C2CCNCC2)CC1,8.91µM,0,?,0,-,?
CCc1ccc(C(=O)N2CCC([C@@H]3CNC[C@H]3CO)CC2)cc1,-,-,-,-,-,0
CC(C)(C)NC(=O)C(c1c[nH]c2ccccc12)N(C(=O)Cn1nnc(-c2ccc(F)cc2)n1)c1cccc(O)c1 (stereo unspecified),0,?,?,28.2µM,0,?
Fc1ccc2c(c1)nc1n2[C@@H](CNCc2ccncc2F)COC1,-,-,-,-,-,0
COC(=O)c1ccccc1N=C(SC)N(C)C,16µM,0,0,0,0,0
Cc1ccccc1CC(=O)Nc1cc(C(C)(C)C)on1,0,0,0,0,0,5.01µM
CC1CCN(S(=O)(=O)c2ccc(C(=O)Nc3sc4c(c3C(N)=O)CC(C)(C)NC4(C)C)cc2)CC1,0,0,0,?,-,?
CCc1nn2c(=O)cc(CN(CC)CC)nc2s1,-,-,-,-,-,0
Cc1ccccc1CC(=O)N1CCC2(CC1)NC(=O)N(c1cccc(F)c1)N2,-,-,-,-,-,2.82µM
O=C(NCCCn1ccnc1)c1cccnc1,0,0,0,0,0,0
O=C(Oc1cc(=O)oc2c1c(=O)n1c3c(cccc23)CC1)c1ccccc1,-,0,50.1µM,?,0,?
